Measurements published in PubChem BioAssay (NCI).
About 79,000 compounds went through this panel and 15% of them were active in at least one assay; those are over-represented in the sample as a whole. Unmarked numbers belong to inactive results. The source made the active and inactive calls. Cut-off read from the data, not from the text of the source: active = growth inhibition above about 70%; inactive = the rest.

How the values were obtained:
[1] = NCI Yeast Anticancer Drug Screen. Data for the rad50 strain (AID 155);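 note: 0% = growth of vehicle-only cultures of the same strain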; conditions: S. cerevisiae rad50 strain growth inhibition; at 50.0 µM; hits give high values
How it was run: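 Vehicle-treated cultures provide the reference for the growth inhibition reported for compound-exposed, repair-deficient yeast.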

[2] = NCI Yeast Anticancer Drug Screen. Data for the mec2-1 strain (AID 157); conditions: S. cerevisiae mec2-1 strain, at 50.0 µM, hits give high values
How it was run: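 Compounds were applied to mec2-1 yeast cells. Their growth was then compared with that of vehicle-treated cultures to give growth inhibition.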

[3] = NCI Yeast Anticancer Drug Screen. Data for the sgs1 mgt1 strain (AID 161);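 note: 0% = growth of cultures given vehicle only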; conditions: S. cerevisiae sgs1 mgt1 strain, at 50.0 µM, hits give high values
How it was run: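 Yeast cells carrying a defined DNA-repair defect were exposed to test compounds. Growth inhibition was measured relative to vehicle-treated controls.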

[4] = NCI Yeast Anticancer Drug Screen. Data for the cln2 rad14 strain (AID 165);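 note: 0% = growth equal to vehicle treated cultures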; conditions: S. cerevisiae cln2 rad14 strain, at 50.0 µM, hits give high values
How it was run: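 Strain: cln2 rad14 yeast, altered in cell cycle control and DNA damage repair. Read-out: growth inhibition vs vehicle.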

[5] = NCI Yeast Anticancer Drug Screen. Data for the bub3 strain (AID 167); conditions: S. cerevisiae bub3 mutant strain, at 50.0 µM, hits give high values
How it was run: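 Mutant yeast screening strain plus compound; vehicle-treated cultures serve as the 0% inhibition reference.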

[6] = NCI Yeast Anticancer Drug Screen. Data for the mlh1 rad18 strain (AID 175); conditions: S. cerevisiae mlh1 rad18 strain growth inhibition; at 50.0 µM; hits give high values
How it was run: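 A repair-deficient yeast strain is exposed to test compound, and growth is scored relative to vehicle-treated controls.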

SMILES	growth inhibition [1]	growth inhibition [2]	growth inhibition [3]	growth inhibition [4]	growth inhibition [5]	growth inhibition [6]
Oc1cc2c(cc1C(c1ccc(F)cc1)N1CCCC1)OCO2 (configuration not stated)	33.1%	19.5%	39.9%	-15.6%	37.9%	35.1%
CCN(CC)C(=O)CCC1(C)OCCO1	-4.8%	-12.1%	-25.3%	56.4%	-13.9%	6.45%
CC(=O)N(C)C	-9.9%	-2.05%	12.9%	6%	-2.3%	-6.5%
CN(C)C(=O)C1CCNCC1	2.5%	-2.1%	-4.15%	-9.5%	-11.3%	3.45%
CCCn1c(SCC)c2ccccc2c1-c1nc(F)nc(F)n1	-11.8%	-21.8%	-6.75%	18.9%	-20.7%	4.1%
N#CCC(=O)O	-0.2%	6.5%	-4.3%	2.05%	-3.2%	-9%
Cc1ccc(OCCNCCO)cc1	23.3%	-11.4%	6.3%	10.4%	-1.2%	18.2%
CC1(C)C2CC(NC(=O)c3ccc([N+](=O)[O-])cc3)C1C2 (configuration not stated)	18.6%	4.6%	-1.5%	-4.9%	3.25%	11.9%
CC(=N\[O-])/C(C)=N/O.CC(=N\[O-])/C(C)=N/O.CCCc1ccncc1.[Cl-].[Cl-].[Rh+3]	-9.2%	-34%	-29.4%	13.7%	-44.6%	3.9%
COc1cc2oc(-c3ccc(O)cc3)c(OC3OC(C)C(O)C(O)C3O)c(=O)c2c(O)c1OC (configuration not stated)	0.45%	-13.8%	-15.6%	9.4%	-7.95%	-74.6%
Cc1cc2c(cc1C=O)C(C)(C)CCC2	9.75%	0.85%	-6.85%	-32.2%	2.85%	26.2%
Cc1ccc([N+](=O)[O-])c2c(NCCCN(C)C)ccnc12	42.2%	16.1%	20%	4.7%	13.2%	49.2%
CCCCC(=O)CCCCCCCCC(=O)CCCC	0.7%	-8.65%	-19.8%	-31.2%	-4%	-19.8%
CCOC(=O)c1cn(CC)c2ccc3ccsc3c2c1=O	-18.2%	-40.4%	-15.5%	10.2%	-9.4%	-30.9%
CCCCC(NC(=O)OCc1ccccc1)C(=O)NC(Cc1c[nH]c2ccccc12)C(=O)O (configuration not stated)	37.6%	3.9%	14.7%	17.8%	0.4%	9.25%
COc1ccc(NC(=O)CCc2cc(C(C)(C)C)n[nH]2)cc1	-22.1%	-15.8%	-3.8%	12.6%	-16.7%	-8.5%
S=C1NCCN1c1ccc(Cl)cc1	-16.4%	-16.1%	-20.4%	-21.8%	-30.5%	5.55%
COC(=O)/C=C1\C(=O)c2ccccc2-c2ccccc21	35.8%	35.4%	13.9%	20.3%	25.4%	51.6%
O=c1[nH]c2cc3[nH]c(=O)c(=O)[nH]c3cc2[nH]c1=O	-21.8%	-16.6%	-6.7%	8.85%	-5.7%	-17.2%
O=C1CCN2CCC(=O)c3c(Cl)ccc1c32	8.05%	13.3%	8.5%	13.8%	14.1%	16.9%
N#C/C=C/c1ccc(Cl)cc1	-3.45%	-3%	7.2%	20.6%	-2%	-7.05%

SMILES	growth inhibition [1]	growth inhibition [2]	growth inhibition [3]	growth inhibition [4]	growth inhibition [5]	growth inhibition [6]
c1ccc(C2=NN(c3ccccc3)C3C4CCC(C4)C23)cc1 (configuration not stated)	-5.6%	8.15%	-6.2%	-49%	13.8%	12.1%
NCCCN=c1ccc2c3c1c(O)c1c(O)ccc(=O)c1c3[nH]n2CCNCCO	89.1% (active)	35.1%	33.3%	17.9%	28.6%	36.2%
CCOC(=O)c1c(Cl)c(CC)c(Cl)n2c1nc1ccccc12	-12.7%	-7.45%	14.8%	-9.6%	-2.8%	4.05%
CC1Cn2c(nccc2=O)S1 (configuration not stated)	-15.1%	-14.2%	-33.4%	1.9%	3.5%	-29.1%
Cc1cccc2c(C(=O)O)c3cccc(C)c3nc12	2.9%	-0.15%	8.35%	18.6%	5.3%	-3.95%
OCC1CC=CCC1 (configuration not stated)	2.35%	-22.1%	-4.35%	16%	-27.1%	11.6%
Oc1ccc2ccccc2c1C=NCCS	24.9%	6.25%	2.7%	-25.6%	-3.4%	3.15%
COc1ccc(/C=C2\C(=O)N(C(=O)c3ccc(NC(C)=O)cc3)N=C2C)cc1	-27.6%	-36.2%	-39.2%	-0.3%	-20.9%	-41.2%
CC1(C)Cc2oc(=Nc3ccccc3)n(-c3ccccc3)c(=O)c2C1	9.95%	2.15%	1.9%	-13.2%	4.6%	0.15%
C=CC1CNCCC1CCC(=O)c1ccnc2ccc(OC)cc12 (configuration not stated)	7.75%	-9.6%	-1.2%	5.85%	1.15%	4.4%
CSc1ncc2c(C#N)c3ccccn3c(=O)c2n1	6.65%	-7%	11.2%	-1.5%	14.4%	-17.5%
O=C(CN1CCOCC1)Nc1cccc(Cl)c1	0.5%	-20.1%	-2.6%	-14.8%	58.3%	-29.1%
NNc1cc(=O)[nH]c(N)n1	-17.6%	-18.6%	-31.2%	-19.1%	-6.95%	-29.9%
Nc1ccn(C2OC(COC(=O)C34CC5CC(CC(C5)C3)C4)C(O)C2O)c(=O)n1 (configuration not stated)	-14.5%	0.4%	-35.5%	-2.4%	-31.2%	6.3%
COc1ccc(C(=O)c2cc3c(ccc4ccccc43)oc2=O)cc1	-3.7%	0.6%	7.2%	2.85%	23.9%	-7.45%
Cc1c(Cl)c2ccc(N(C)C)cc2[nH]c1=O	-2.9%	0.45%	-0.1%	-6.35%	11.2%	7.65%
Cc1nc2ccccc2c(=O)n1NC(=S)Nc1ccccc1	-40.9%	-57.1%	-41.5%	7.85%	-32.4%	-59.5%
Cn1c(=O)c2c(n(C)c1=O)n(C)c(=O)n2C	18.3%	8.25%	-18.9%	12.7%	1.85%	15.9%
Nc1cc(S(N)(=O)=O)ccc1O	10.3%	-11.6%	-21.9%	-10.6%	-12%	12.4%
COC1C2C[C@@H](O)CCC2C(C(=O)OCCl)C[C@H]1O (some centres not stated)	-12.4%	-6.9%	-11%	-27.2%	-10.6%	-30.2%
COc1cc(C(c2ccc(O)c(OC)c2)c2ccc(O)c(OC)c2)ccc1O	31.9%	15.2%	34.6%	30.1%	4.95%	24.9%
